Results on four compounds are retold here after ChEMBL document CHEMBL3988442, “University of Dundee, Small-Polar-MMV Screening Library” (2021).

Test [1] deals with T1, Methionyl-tRNA synthetase, putative (Leishmania donovani (strain BPK282A1)) (UniProt E9BF75).
T1 sequence (whole entry): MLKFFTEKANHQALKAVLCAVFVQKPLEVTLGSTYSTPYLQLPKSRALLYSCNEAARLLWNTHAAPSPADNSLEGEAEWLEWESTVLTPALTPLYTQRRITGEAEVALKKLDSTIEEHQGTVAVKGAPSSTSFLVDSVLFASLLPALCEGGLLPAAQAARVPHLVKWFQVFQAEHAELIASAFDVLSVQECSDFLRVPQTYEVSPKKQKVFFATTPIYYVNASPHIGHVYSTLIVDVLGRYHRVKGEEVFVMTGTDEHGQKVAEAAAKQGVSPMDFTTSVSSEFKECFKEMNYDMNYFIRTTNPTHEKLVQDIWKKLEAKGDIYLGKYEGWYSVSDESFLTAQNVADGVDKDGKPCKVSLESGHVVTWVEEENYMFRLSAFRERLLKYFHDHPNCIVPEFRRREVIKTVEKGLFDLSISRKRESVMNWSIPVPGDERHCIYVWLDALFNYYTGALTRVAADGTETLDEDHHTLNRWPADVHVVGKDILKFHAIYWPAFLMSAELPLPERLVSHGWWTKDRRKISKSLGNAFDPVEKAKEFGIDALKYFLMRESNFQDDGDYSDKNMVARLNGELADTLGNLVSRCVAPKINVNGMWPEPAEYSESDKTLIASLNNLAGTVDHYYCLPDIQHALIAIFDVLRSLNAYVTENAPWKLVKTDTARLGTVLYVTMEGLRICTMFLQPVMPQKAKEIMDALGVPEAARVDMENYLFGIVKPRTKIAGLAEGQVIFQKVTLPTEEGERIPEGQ
The test can be described thus: Leishmania donovani Methionine tRNA synthetase (LdMetRS):v7. Dose response assay. The test is classed as functional. The arrangement: conc 80 nM, time 150 minutes.

Test [2] concerns the target Protein translocase subunit SecA (Escherichia coli (strain K12)) (UniProt P10408). The test can be described thus: Assay to Identify E. coli SecA ATPase Inhibitors. The test is classed as functional. The arrangement: scale not given: direction of the effect not stated beside the values. To be noted: 30 µM.
The target of test [3] is T2, Ubiquitin-activating enzyme e1, putative (Leishmania donovani (strain BPK282A1)) (UniProt E9BSI1).
T2 sequence (whole entry): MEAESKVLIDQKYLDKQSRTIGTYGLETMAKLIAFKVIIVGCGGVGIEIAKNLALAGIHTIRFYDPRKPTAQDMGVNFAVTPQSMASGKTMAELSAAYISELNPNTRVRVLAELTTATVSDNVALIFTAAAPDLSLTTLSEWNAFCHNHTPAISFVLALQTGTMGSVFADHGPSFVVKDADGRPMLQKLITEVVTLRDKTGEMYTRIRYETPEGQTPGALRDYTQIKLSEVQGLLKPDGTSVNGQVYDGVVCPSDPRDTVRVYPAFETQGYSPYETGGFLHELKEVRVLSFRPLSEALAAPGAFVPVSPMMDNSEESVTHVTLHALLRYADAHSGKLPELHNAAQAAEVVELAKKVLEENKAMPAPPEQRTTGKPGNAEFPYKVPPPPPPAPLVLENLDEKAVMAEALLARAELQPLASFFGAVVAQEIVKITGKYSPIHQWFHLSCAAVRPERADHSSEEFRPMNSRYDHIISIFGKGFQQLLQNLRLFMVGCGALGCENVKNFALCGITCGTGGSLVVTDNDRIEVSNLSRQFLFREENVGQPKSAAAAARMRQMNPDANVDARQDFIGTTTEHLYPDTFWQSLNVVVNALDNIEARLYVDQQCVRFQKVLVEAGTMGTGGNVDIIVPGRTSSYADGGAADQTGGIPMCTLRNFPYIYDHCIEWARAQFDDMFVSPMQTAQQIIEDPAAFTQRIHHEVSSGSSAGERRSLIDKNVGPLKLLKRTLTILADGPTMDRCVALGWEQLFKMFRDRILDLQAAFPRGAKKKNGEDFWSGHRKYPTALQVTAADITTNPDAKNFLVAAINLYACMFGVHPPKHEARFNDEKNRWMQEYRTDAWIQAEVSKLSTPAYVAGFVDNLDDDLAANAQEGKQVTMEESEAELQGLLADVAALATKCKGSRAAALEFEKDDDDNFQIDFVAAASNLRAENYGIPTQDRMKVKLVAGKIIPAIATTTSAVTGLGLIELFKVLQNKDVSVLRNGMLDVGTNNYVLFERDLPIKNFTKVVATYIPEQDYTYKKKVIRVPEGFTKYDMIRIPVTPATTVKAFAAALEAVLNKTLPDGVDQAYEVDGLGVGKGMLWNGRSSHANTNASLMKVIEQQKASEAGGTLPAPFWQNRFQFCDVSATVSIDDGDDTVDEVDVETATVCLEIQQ
As to the kind of experiment: Leishmania donovani Ubiquitin Activating Enzyme (LdE1). The class given is functional. Set-up: scale not given: direction of the effect not stated beside the values. Particulars: 30 µM.

Test [4] has as its target AMP-activated protein kinase, AMPK (Homo sapiens) (UniProt P54646+O43741+P54619+Q9UGJ0+Q9Y478+Q13131+Q9UGI9). As to the kind of experiment: AMP-dependent Kinase enzyme assay. An in vitro enzyme assay that detects ADP turnover that is directly proportional to AMPK activity. This uses naive AMPK that is activated during the assay with MK-8722. The class given is functional. Set-up: scale not given: direction of the effect not stated beside the values. To be noted: 30 µM.

The target in test [5] is Sialic acid-binding Ig-like lectin 9 (Homo sapiens) (UniProt Q9Y336). As to the kind of experiment: Hs-Siglec9 ALPHAscreen SOP 20170721. Set-up: scale not given: direction of the effect not stated beside the values. To be noted: 10 µM. For orientation: In Alpha technology, singlet oxygen from a donor bead excites a nearby acceptor bead.
Chain of Sialic acid-binding Ig-like lectin 9 (Homo sapiens) (Q9Y336 whole entry): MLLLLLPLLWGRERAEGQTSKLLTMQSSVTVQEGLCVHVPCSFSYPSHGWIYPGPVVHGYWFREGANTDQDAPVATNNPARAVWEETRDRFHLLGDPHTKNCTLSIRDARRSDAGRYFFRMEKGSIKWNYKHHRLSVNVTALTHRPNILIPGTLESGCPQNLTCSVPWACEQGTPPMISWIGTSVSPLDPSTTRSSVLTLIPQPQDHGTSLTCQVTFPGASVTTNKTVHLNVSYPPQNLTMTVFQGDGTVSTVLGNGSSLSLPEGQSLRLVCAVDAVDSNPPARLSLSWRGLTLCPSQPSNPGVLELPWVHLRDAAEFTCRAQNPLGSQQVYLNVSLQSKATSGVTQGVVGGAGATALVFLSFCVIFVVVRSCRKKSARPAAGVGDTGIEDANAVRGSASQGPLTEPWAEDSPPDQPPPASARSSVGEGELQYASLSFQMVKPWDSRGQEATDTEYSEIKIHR
In a further test the test system is Trypanosoma cruzi. The test can be described thus: Trypanosoma cruzi phosphomannomutase and mannose-1-phosphate guanylyltransferase assay. The test is classed as functional. Set-up: scale not given: direction of the effect not stated beside the values. To be noted: 10 µM.
Test [6] addresses T3, Arginase-2, mitochondrial (Homo sapiens) (UniProt P78540).
T3 sequence (whole entry): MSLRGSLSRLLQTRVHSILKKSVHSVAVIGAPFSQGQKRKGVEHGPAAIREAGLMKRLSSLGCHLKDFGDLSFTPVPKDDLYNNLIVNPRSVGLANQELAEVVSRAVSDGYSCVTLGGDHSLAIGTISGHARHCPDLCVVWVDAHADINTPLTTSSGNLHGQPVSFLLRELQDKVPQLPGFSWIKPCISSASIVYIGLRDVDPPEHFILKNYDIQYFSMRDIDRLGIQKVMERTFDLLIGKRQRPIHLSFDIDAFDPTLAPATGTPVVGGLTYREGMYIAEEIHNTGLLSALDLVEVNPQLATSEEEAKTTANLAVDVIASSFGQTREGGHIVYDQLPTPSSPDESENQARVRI
As to the kind of experiment: in vitro enzyme assay to detect the production of urea directly proportional to the activity of Arginase II. The test is classed as functional. The arrangement: scale not given: in the data most compounds retested in dose-response had high values. To be noted: 33.3 µM.

Test [7] deals with T4, Proteasome subunit beta (Trypanosoma cruzi) (UniProt O96673).
T4 sequence (whole entry): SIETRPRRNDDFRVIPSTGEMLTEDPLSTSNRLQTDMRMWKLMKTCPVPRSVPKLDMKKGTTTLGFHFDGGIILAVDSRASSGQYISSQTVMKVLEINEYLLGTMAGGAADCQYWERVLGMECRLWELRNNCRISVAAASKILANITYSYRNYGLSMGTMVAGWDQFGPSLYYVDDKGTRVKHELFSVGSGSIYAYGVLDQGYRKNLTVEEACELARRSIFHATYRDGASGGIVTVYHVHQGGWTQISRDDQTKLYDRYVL
The test can be described thus: Trypanosoma cruzi proteasome chymotrypsin-like activity (TcProtChymo) assay. To be noted: 9.37 µM. The test is classed as functional. Set-up: scale not given: in the data most compounds retested in dose-response had high values.

The species named for a further test is Homo sapiens. The test can be described thus: To identify inhibition of the IFN signalling (Jak-Stat) pathway via expression of an eGFP reporter gene under the control of an IFN-stimulated response element (ISRE) containing MxA promoter. The test is classed as functional. Set-up: scale not given: direction of the effect not stated beside the values. To be noted: 30 µM. Background: In a reporter assay the amount or activity of a reporter protein is the signal.

The target of test [8] is T5, Tyrosyl-tRNA synthetase, putative (Trypanosoma cruzi (strain CL Brener)) (UniProt Q4DSP6).
T5 sequence (whole entry): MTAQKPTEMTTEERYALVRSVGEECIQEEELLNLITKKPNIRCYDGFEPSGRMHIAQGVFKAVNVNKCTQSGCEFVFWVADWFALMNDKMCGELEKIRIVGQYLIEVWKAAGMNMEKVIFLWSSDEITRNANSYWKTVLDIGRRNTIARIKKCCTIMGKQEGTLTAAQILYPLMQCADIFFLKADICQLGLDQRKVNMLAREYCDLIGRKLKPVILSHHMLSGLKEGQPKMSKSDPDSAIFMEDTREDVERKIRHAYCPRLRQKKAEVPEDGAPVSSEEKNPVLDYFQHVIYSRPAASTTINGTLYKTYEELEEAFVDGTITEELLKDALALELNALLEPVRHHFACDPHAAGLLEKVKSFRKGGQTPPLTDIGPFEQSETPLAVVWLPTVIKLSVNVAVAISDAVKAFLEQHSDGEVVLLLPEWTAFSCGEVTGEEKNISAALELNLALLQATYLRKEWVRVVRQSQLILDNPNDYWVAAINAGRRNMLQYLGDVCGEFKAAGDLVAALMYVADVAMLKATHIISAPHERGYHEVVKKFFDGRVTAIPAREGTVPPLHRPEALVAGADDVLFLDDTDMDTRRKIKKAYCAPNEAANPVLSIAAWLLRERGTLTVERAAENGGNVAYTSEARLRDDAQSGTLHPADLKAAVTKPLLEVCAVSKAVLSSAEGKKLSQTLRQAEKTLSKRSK
The test can be described thus: Trypanosoma cruzi tyrosyl tRNA synthetase (TcYRS) _High Tyrosine SOP. The test is classed as functional. Set-up: scale not given: in the data most compounds retested in dose-response had high values. Particulars: 30 µM.

The target of test [9] is T5, Tyrosyl-tRNA synthetase, putative (Trypanosoma cruzi (strain CL Brener)). The test can be described thus: Trypanosoma cruzi tyrosyl tRNA synthetase (TcYRS) SOP. The class given is functional. The arrangement: scale not given: direction of the effect not stated beside the values. To be noted: 30 µM.
Test [10] addresses Chromo domain-containing protein 1 (Saccharomyces cerevisiae (strain ATCC 204508 / S288c) (Baker's yeast)) (UniProt P32657). The test can be described thus: ScCHD-1 Enzyme Inhibition Assay. The test is classed as functional. Set-up: scale not given: in the data most compounds retested in dose-response had high values. To be noted: 30 µM.

For part of these data: Potency and affinity values are given separately.

Chain of Chromo domain-containing protein 1 (Saccharomyces cerevisiae (strain ATCC 204508 / S288c) (Baker's yeast)) (P32657 whole entry, the tested form may be a part): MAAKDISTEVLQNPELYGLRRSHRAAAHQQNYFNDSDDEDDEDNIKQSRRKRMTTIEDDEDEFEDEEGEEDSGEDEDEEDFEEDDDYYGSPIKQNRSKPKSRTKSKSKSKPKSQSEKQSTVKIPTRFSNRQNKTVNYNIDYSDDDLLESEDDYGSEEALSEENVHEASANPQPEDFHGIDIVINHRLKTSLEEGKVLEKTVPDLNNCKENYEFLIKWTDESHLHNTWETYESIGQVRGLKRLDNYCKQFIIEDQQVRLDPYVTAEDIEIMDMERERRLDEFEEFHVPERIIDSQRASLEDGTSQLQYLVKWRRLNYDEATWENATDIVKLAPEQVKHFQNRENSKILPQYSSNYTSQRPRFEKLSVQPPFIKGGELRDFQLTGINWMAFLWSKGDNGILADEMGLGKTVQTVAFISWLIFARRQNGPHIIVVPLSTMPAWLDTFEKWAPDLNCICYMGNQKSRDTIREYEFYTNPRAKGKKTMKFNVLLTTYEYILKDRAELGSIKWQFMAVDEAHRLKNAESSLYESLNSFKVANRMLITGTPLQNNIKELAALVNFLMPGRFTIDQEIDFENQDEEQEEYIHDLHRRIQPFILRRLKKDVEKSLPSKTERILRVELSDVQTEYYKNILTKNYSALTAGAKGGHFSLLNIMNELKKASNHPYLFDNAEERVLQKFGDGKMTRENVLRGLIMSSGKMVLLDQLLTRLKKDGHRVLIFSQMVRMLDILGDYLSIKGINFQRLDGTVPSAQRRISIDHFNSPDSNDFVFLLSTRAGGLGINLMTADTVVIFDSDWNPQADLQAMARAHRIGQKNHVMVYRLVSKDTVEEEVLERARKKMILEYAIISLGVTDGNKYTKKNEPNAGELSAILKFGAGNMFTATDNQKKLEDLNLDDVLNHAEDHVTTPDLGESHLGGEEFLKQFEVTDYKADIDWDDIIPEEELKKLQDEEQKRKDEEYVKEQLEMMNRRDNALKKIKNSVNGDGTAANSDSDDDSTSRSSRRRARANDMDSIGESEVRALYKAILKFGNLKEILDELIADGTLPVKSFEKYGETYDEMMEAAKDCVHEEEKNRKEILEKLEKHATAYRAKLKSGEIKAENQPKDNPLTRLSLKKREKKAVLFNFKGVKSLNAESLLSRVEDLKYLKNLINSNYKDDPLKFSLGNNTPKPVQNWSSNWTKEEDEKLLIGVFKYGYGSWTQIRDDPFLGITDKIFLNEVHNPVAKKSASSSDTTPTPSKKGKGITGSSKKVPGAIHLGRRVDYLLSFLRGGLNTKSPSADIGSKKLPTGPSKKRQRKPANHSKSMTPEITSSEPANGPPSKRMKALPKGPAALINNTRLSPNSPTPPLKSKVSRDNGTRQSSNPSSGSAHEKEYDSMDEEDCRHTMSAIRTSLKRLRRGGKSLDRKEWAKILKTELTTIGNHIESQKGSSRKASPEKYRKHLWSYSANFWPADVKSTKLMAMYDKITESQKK
Chain of Protein translocase subunit SecA (Escherichia coli (strain K12)) (P10408 whole entry): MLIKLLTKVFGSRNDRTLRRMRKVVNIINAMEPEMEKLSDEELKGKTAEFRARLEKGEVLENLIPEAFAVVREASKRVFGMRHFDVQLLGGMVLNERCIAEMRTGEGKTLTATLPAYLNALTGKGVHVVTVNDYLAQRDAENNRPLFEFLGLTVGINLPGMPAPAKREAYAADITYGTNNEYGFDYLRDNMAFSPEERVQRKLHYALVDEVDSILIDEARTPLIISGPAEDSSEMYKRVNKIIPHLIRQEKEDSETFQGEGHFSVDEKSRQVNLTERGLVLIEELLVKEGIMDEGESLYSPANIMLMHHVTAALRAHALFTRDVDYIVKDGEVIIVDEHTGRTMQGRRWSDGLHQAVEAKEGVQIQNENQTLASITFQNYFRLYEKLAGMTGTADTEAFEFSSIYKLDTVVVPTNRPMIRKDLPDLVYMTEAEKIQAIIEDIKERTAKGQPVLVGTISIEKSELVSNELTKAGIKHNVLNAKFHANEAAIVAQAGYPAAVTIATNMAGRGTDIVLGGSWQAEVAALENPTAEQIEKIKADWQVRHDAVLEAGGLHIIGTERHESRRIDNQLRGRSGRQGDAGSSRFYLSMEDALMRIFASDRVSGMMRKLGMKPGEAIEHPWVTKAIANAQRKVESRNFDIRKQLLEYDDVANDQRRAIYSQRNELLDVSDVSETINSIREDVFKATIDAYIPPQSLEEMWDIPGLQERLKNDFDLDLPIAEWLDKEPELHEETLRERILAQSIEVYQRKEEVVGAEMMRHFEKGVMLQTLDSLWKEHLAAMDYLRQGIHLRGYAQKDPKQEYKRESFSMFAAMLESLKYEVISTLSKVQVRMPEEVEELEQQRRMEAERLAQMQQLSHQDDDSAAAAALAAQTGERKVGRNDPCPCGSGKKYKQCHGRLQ

Turning to `OCCNc1nc(Nc2cccc(F)c2)nc2ccsc12`, the PXC50 in test [1] (BOTTOM 3.044431964, HILLSLOPE 0.890140098, MAX_EFFECT 69.62809917, TOP 98.77893837) is 4.42; in test [1] (BOTTOM -0.299639933, HILLSLOPE 0.74457476, MAX_EFFECT 65.18375242, TOP 100.0), 4.37; in test [1] (BOTTOM -0.909696564, HILLSLOPE 1.048927528, MAX_EFFECT 68.28193833, TOP 78.21382142) it was 4.73.
As for `Cn1ncc2c(NCCCO)nc(Nc3ccc(F)c(F)c3)nc21`, the PXC50 in test [1] (BOTTOM 3.669470718, HILLSLOPE 1.210805745, MAX_EFFECT 80.79625293, TOP 84.65096449) was 5.1; in test [1] (BOTTOM -1.663315364, HILLSLOPE 0.981462858, MAX_EFFECT 92.22222222, TOP 100.0), 4.94; in test [1] (BOTTOM -4.044672009, HILLSLOPE 0.90681659, MAX_EFFECT 92.93598234, TOP 107.9137749), 4.87.
As for `Cc1nc(N2CCCCC2)ncc1-c1cc(O)[nH]n1`, the PXC50 in test [1] (MAX_EFFECT 13.62007168), in [1] (MAX_EFFECT 16.42743222), in [1] (MAX_EFFECT 31.28598848), in test [1] (MAX_EFFECT 33.33333333) and in [1] (MAX_EFFECT 39.9339934) was under 4 each time. For the same compound, the Percent Effect is -5.23% in [2]; 1.33% in test [3]; 13% in [4]; 8.28% in test [5]; 1.18% in the test on Trypanosoma cruzi; -8.28% in [6]. In addition, the Percent Effect in [7] was 6.65%; in the test filed under Homo sapiens, -20%; in test [8], 5.29%; in [9], 7.69%; in test [10] it was -1.87%.
Turning to `O=C(O)CN1CCC(F)(F)C2(CCN(c3ccccc3)C2)C1` (configuration not stated), the PXC50 in test [1] (BOTTOM 0.682019073, HILLSLOPE 1.183129542, MAX_EFFECT 69.01408451, TOP 100.0) turned out to be 4.25; in [1] (BOTTOM 1.497780238, HILLSLOPE 1.024260355, MAX_EFFECT 65.37037037, TOP 100.0), 4.23; in [1] (BOTTOM -1.515302198, HILLSLOPE 0.859784414, MAX_EFFECT 63.76811594, TOP 100.0), 4.28; in test [1] (BOTTOM -4.436470638, HILLSLOPE 1.966892025, MAX_EFFECT 57.61821366, TOP 100.0) it was 4.1; in test [1] (BOTTOM -10.23367543, HILLSLOPE 2.537985382, MAX_EFFECT 60.54421769, TOP 60.60381795), 4.54.
